# Laboratory results taken from the supplement of paper PMC10811239.
# System: LEGO organoid PTCC (PTEN-/-; TP53-/-; CDKN2A-/-; CDKN2B-/-)
# Assay: bioluminescence (viable cell) signal fold change after vs before treatment, normalised to DMSO (ratio); higher = more tumour cell growth / less inhibition
# Conditions: 10 µM; treatment time 6 days
# Method: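 Luc2-labelled iPSC-derived glioblastoma-like organoids (LEGOs, genotypes PT = PTEN-/-;TP53-/-, PTCC = plus CDKN2A/B-/-, PTN = plus NF1-/-) were treated with 10 uM drug for 6 days (applied every other day) at 37 C. Bioluminescence imaging was done before treatment and 2 days after the last dose. BLI signals were normalised to the DMSO control on the same day and then to the pre-treatment signal (N=3).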
row,Structure (SMILES),bioluminescence
1,CC(C)c1cccc(C(C)C)c1O [Propofol],0.675
2,CC[C@@H](C(N)=O)N1CCCC1=O [Levetiracetam],1.07
3,NCC(CC(=O)O)c1ccc(Cl)cc1 (configuration not stated) [Baclofen],0.877
4,COc1ccc(C(CN(C)C)C2(O)CCCCC2)cc1.Cl (configuration not stated) [Venlafaxine hydrochloride],0.737
5,CCN(C)C(=O)Oc1cccc([C@H](C)N(C)C)c1.O=C(O)[C@H](O)[C@@H](O)C(=O)O [Rivastigmine tartrate],0.566
6,COc1cc2c(cc1OC)[C@@H]1CC(=O)[C@@H](CC(C)C)CN1CC2.COc1cc2c(cc1OC)[C@H]1CC(=O)[C@H](CC(C)C)CN1CC2 [Tetrabenazine],1.1
7,CN[C@@H]1C[C@H]2O[C@@](C)([C@@H]1OC)n1c3ccccc3c3c4c(c5c6ccccc6n2c5c31)C(=O)NC4 [Staurosporine],0
8,NCC1(CC(=O)O)CCCCC1 [Gabapentin],1.26
9,CCN(C)C(=O)Oc1cccc([C@H](C)N(C)C)c1 [Rivastigmine],0.555
10,CCOC(=O)c1cncn1[C@H](C)c1ccccc1 [Etomidate],1.01
11,CCC1(c2ccc(N)cc2)CCC(=O)NC1=O (configuration not stated) [Aminoglutethimide],1.11
12,O=C(O)CCCc1ccc(N(CCCl)CCCl)cc1 [Chloroambucil],1.06
13,Cc1cccc([C@H](C)c2cnc[nH]2)c1C.Cl [Dexmedetomidine HCl],1.39
14,CN(C)C(=O)Oc1ccc[n+](C)c1.[Br-] [Mestinon],1.67
15,CC(C)C[C@H]1C(=O)N2CCC[C@H]2[C@]2(O)O[C@](NC(=O)[C@@H]3C[C@@H]4c5cccc6[nH]cc(c56)C[C@H]4N(C)C3)(C(C)C)C(=O)N12.CC(C)[C@@]1(NC(=O)[C@@H]2C[C@@H]3c4cccc5[nH]cc(c45)C[C@H]3N(C)C2)O[C@@]2(O)[C@@H]3CCCN3C(=O)[C@H](Cc3ccccc3)N2C1=O.CC(C)[C@H]1C(=O)N2CCC[C@H]2[C@]2(O)O[C@](NC(=O)[C@@H]3C[C@@H]4c5cccc6[nH]cc(c56)C[C@H]4N(C)C3)(C(C)C)C(=O)N12.CCC(C)[C@H]1C(=O)N2CCC[C@H]2[C@]2(O)O[C@](NC(=O)[C@@H]3C[C@@H]4c5cccc6[nH]cc(c56)C[C@H]4N(C)C3)(C(C)C)C(=O)N12.CS(=O)(=O)O [Dihydroergotoxine mesylate],1.82
16,Cc1n[nH]cc1-c1cc2[nH]c([C@@H]3CC4CCN3CC4)nc(=O)c2s1 [Simurosertib],1.46
17,Cl.Cn1c(CCCC(=O)O)nc2cc(N(CCCl)CCCl)ccc21 [Bendamustine hydrochloride],0.752
